# Measurements: the supplement of paper PMC10849652
# The full data set covers some 7,900 targets. This sample favours those with a hit. About 0.6% of all pairs of compound and target were hits. A number with no mark means an inactive call.
# Key:
# Experiment in all cases: log2 fold change, soluble protein after heating vs DMSO (PISA); higher = thermal stabilisation; K562 cells, 10 uM, 30 min; active = over 0.2 and 3.5 SD of the protein, either way, in both replicates (recomputed)
# [1] = compound: C#Cc1cccc(Nc2ncnc3cc(OCCOC)c(OCCOC)cc23)c1 [erlotinib]
# Summary of the method: (§1)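 K562 cells at 2×10^6 cells/mL were treated for 30 min with 10 μM compound, and aliquots were heated for 3 min over 48°C-58°C before pooling. Extraction used PBS with 0.5% NP-40 at 4°C, and soluble protein was the supernatant after 21,000xg for 90 min, measured by TMTpro 16plex LC-MS/MS with channel sums equalised. Thermal stability values, relative to control samples and from duplicates, are log2 fold changes.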
# [2] = compound: C/C(=N\NC(=O)C1=CC(=CC=C1)S(=O)(=O)N2CCOCC2)/C3=C(C=CC(=C3)Cl)O
# Summary of the method: as §1
# [3] = compound: C1=CC(=C(C=C1Cl)C2=NC3=NC=CN=C3C(=N2)NC4=CC=NC=C4)F
# Summary of the method: as §1
# [4] = compound: C1=CC(=CC=C1C2=NC3=C(N2)C=C(C=C3)C(=O)N)OC4=CC=C(C=C4)Cl
# Summary of the method: as §1
# [5] = compound: C1=CC2=C(C=CC(=C2)/C=C\3/C(=O)NC(=NCC4=CC=CS4)S3)N=C1
# Summary of the method: as §1
# [6] = compound: C1=CC2=NC=CN=C2C=C1/C=C/3\C(=O)NC(=O)S3
# Summary of the method: as §1
# [7] = compound: C1=CC=C(C=C1)C2=NC(=C(N2)C3=CC=NC=C3)C4=CC(=C(C=C4)Cl)O
# Summary of the method: as §1
# [8] = compound: C1=CC=C2C(=C1)C3=NNC4=CC=CC(=C43)C2=O
# Summary of the method: as §1
# [9] = compound: C1CCN(C1)C(=O)NC2=CC=CC(=C2)NC3=NC=C(C(=N3)NCCC4=CN=CN4)Br
# Summary of the method: as §1
# [10] = compound: C1CN(CCC1(CC2=CC=C(C=C2)Cl)N)C3=NC=NC4=C3C=CN4
# Summary of the method: as §1
# [11] = compound: C1COCCN1CCN2C3=CC=CC=C3N=C2NC(=O)C4=CC(=CC=C4)[N+](=O)[O-] [IRAK-1-4 Inhibitor I]
# Summary of the method: as §1
# [12] = compound: C=CC(=O)N1CCC[C@@H](n2nc(-c3ccc(Oc4ccccc4)cc3)c3c(N)ncnc32)C1 [ibrutinib]
# Summary of the method: as §1
# [13] = compound: CC(=O)c1cnc2ccc(-c3cc(Cl)c(O)c(Cl)c3)nc2c1N[C@H]1CC[C@H](CN(C)C)CC1
# Summary of the method: as §1
# [14] = compound: CC(C)(C)Cn1c(N)nc2ccc(-c3[nH]c(C(C)(C)C)nc3-c3ccc(F)cc3)nc21 [ralimetinib]
# Summary of the method: as §1
# [15] = compound: CC(C)(O)CC(=O)NCCn1ccc2ncnc(Nc3ccc(Oc4cccc(C(F)(F)F)c4)c(Cl)c3)c21
# Summary of the method: as §1
# [16] = compound: CC(C)C1=C2N=C(C=C(N2N=C1)NCC3=CC=CC=C3)NCCCCCCN
# Summary of the method: as §1
# [17] = compound: CC(C)C[C@@H](C=O)NC(=O)[C@H](CC(C)C)NC(=O)[C@H](CC(C)C)NC(=O)OCc1ccccc1
# Summary of the method: as §1
# [18] = compound: CC(C)N(C[C@H]1O[C@@H](n2cnc3c(N)ncnc32)[C@H](O)[C@@H]1O)[C@H]1C[C@@H](CCc2nc3cc(C(C)(C)C)ccc3[nH]2)C1 [pinometostat]
# Summary of the method: as §1
# [19] = compound: CC1=C(C(CC(=O)N1)C2=CC=C(C=C2)C(F)(F)F)C(=O)NC3=C(C=C4C(=C3)C=NN4)F
# Summary of the method: as §1
# [20] = compound: CC1=C(C2=C(C=C1)C(=O)C3=CC=CC=C3N2CCCN)C
# Summary of the method: as §1
# UniProt Q8NCC3, sequence (Q8NCC3 whole entry, looked up): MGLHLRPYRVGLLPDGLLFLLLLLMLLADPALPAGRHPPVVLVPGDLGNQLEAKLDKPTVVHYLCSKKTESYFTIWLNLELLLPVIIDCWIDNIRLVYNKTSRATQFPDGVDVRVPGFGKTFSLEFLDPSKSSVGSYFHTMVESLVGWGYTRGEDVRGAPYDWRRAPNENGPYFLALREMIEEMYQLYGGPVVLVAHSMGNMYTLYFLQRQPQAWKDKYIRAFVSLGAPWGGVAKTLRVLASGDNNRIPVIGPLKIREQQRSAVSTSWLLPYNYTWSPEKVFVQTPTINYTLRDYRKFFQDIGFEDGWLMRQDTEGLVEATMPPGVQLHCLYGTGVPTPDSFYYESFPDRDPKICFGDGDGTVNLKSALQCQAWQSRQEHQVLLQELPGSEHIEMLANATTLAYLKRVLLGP
# UniProt Q6EEV4, sequence (Q6EEV4 whole entry, looked up): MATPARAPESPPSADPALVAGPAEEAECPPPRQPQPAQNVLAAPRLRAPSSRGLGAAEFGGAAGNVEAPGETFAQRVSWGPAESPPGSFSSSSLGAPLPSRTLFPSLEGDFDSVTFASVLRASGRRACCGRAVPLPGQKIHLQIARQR
# UniProt Q02156, sequence (Q02156 whole entry, looked up): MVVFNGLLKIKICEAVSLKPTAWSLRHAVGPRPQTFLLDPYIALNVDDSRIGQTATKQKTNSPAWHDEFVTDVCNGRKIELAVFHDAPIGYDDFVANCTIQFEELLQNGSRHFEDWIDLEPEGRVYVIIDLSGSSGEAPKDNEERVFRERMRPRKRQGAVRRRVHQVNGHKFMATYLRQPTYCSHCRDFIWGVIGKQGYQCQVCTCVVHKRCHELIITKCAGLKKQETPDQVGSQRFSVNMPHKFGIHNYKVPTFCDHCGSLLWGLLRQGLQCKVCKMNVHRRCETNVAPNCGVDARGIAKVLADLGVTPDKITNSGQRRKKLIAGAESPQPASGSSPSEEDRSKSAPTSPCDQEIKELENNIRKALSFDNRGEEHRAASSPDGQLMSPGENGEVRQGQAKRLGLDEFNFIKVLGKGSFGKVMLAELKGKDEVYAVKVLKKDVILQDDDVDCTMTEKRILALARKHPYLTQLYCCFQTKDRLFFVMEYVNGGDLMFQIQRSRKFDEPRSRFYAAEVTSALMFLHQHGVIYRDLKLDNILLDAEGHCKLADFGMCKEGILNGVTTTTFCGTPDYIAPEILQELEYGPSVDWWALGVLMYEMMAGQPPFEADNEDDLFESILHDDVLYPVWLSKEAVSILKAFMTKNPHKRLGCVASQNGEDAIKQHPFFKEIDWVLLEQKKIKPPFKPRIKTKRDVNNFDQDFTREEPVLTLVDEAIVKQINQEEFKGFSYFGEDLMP
# UniProt P28065, sequence (P28065 whole entry, looked up): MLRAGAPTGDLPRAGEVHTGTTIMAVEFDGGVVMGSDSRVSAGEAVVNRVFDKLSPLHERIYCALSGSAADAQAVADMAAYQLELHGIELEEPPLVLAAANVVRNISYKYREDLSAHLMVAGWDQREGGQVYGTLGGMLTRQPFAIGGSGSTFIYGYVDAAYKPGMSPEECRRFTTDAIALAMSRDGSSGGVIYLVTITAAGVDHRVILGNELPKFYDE
# UniProt Q14442, sequence (Q14442 whole entry, looked up): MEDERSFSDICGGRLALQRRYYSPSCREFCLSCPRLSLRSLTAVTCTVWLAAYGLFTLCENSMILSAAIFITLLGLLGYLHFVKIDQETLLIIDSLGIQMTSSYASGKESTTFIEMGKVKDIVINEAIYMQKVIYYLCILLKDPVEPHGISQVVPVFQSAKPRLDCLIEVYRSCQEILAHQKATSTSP
# UniProt Q9H5K3, sequence (Q9H5K3 whole entry, looked up): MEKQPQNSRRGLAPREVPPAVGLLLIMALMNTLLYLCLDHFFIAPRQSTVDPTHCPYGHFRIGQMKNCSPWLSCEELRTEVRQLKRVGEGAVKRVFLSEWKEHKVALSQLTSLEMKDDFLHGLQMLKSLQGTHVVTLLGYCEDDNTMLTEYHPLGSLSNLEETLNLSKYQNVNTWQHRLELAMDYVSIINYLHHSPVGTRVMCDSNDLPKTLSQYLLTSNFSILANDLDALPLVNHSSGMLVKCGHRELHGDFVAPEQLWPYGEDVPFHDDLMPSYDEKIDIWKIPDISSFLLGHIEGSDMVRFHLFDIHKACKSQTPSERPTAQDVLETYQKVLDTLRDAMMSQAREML
# UniProt Q8N5Y8, sequence (Q8N5Y8 whole entry, looked up): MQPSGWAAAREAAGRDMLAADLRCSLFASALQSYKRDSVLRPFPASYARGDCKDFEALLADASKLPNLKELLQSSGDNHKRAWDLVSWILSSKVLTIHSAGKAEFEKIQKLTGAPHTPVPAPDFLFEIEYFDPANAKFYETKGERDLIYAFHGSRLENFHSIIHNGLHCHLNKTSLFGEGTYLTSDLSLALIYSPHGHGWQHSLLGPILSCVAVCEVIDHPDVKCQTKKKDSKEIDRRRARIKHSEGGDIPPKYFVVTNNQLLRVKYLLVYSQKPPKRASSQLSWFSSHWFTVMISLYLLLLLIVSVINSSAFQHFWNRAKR
# UniProt Q01970, sequence (Q01970 whole entry, looked up): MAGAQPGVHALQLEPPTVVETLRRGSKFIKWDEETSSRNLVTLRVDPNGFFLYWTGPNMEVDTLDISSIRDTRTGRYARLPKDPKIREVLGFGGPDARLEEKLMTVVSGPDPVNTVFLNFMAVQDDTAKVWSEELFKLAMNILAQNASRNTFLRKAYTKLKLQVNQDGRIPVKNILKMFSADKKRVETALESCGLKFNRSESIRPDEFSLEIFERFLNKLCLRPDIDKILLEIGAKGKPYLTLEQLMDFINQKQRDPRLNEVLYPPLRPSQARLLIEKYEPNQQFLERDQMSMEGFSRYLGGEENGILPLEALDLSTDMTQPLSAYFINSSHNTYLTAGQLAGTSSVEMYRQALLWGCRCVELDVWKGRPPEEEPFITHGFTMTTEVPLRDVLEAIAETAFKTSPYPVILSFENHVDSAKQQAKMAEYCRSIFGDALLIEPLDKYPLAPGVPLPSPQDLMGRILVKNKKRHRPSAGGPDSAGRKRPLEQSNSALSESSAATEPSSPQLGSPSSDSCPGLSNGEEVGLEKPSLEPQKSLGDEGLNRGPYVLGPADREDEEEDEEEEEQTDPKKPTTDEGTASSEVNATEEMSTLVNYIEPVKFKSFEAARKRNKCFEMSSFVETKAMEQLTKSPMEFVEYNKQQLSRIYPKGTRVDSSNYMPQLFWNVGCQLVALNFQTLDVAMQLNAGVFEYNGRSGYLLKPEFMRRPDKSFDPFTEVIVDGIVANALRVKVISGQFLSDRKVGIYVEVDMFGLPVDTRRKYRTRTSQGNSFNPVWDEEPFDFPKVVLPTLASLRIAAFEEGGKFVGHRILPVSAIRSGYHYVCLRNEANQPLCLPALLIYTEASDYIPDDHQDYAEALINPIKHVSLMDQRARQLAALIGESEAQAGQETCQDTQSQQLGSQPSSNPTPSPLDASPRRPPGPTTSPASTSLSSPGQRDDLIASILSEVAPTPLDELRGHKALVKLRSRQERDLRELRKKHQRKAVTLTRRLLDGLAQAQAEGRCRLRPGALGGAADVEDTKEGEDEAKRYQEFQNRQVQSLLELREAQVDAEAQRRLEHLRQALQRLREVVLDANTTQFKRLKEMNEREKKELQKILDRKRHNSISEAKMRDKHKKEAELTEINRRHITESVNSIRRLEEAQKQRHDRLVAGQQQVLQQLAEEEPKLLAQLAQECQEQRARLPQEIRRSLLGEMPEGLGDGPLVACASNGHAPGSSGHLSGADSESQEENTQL
# UniProt P14618, sequence (P14618 whole entry, looked up): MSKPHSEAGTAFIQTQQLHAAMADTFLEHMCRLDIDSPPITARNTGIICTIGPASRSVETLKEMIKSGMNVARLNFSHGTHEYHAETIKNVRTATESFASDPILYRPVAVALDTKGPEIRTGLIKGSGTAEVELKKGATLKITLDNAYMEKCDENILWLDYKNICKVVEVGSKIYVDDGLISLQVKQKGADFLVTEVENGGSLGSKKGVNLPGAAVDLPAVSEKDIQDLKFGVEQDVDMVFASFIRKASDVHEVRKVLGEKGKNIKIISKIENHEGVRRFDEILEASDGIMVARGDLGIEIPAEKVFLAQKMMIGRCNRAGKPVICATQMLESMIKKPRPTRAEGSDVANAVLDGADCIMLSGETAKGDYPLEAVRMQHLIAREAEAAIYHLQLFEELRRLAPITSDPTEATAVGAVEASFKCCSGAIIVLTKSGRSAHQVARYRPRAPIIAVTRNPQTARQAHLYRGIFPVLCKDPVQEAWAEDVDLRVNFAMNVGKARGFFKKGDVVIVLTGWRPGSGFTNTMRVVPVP
Target,log2 fold change [1],log2 fold change [2],log2 fold change [3],log2 fold change [4],log2 fold change [5],log2 fold change [6],log2 fold change [7],log2 fold change [8],log2 fold change [9],log2 fold change [10],log2 fold change [11],log2 fold change [12],log2 fold change [13],log2 fold change [14],log2 fold change [15],log2 fold change [16],log2 fold change [17],log2 fold change [18],log2 fold change [19],log2 fold change [20]
PLA2G15 (UniProt Q8NCC3),0.064,0.004,0.038,-0.02,0.026,0.035,-0.007,0.021,0.01,0.052,0.071,-0.012,-0.018,-0.057,-0.004,-0.024,0.113,0.006,-0.031,-0.141
PKM (UniProt P14618),0.008,-0.005,0.052,0.003,0.002,-0.003,-0.016,-0.011,-0.006,0.029,0.012,–,-0.011,-0.018,-0.02,0.079,-0.013,-0.033,0.021,0.036
PRKCE (UniProt Q02156),-0.076,0.107,0.111,0.057,0.06,0.057,–,0.004,-0.019,-0.095,-0.02,-0.013,-0.468 (active),–,-0.026,-0.153,–,-0.051,-0.059,-0.009
POLR2M (UniProt Q6EEV4),-0.044,0.096,0.242,0.223,-0.006,-0.001,–,-0.048,-0.041,0.024,-0.014,-0.075,-0.027,–,-0.091,0.128,–,0.005,0.139,0.209
PSMB9 (UniProt P28065),-0.158,-0.633 (active),-0.116,0.113,0.174,-0.142,–,-0.006,–,–,0.091,0.511,0.031,–,-0.01,0.205,–,0.069,–,–
PARP16 isoform 3 (UniProt Q8N5Y8),0.025,0.049,-0.055,-0.018,-0.029,0.102,–,-0.013,-0.026,0.067,-0.036,-0.13,-0.003,–,0.032,-0.012,–,-0.097,-0.009,-0.027
PLCB3 (UniProt Q01970),-0.004,0.028,0.005,0.023,0.054,0.016,-0.011,0.034,-0.057,-0.07,-0.013,-0.026,-0.017,0.014,-0.064,-0.138,-0.003,0.01,-0.022,0.004
POMK (UniProt Q9H5K3),-0.091,-0.007,0.019,0.005,-0.01,0.071,0.005,-0.019,0.006,0.005,0.046,-0.036,-0.042,0.032,-0.024,-0.23,0.027,0.094,-0.009,0.042
PIGH (UniProt Q14442),-0.036,0.068,0.049,0.027,0.042,-0.03,-0.065,-0.054,-0.005,0.009,-0.207,0.022,-0.004,-0.017,0.023,0.014,-0.004,0.139,–,0.096
